Compound activity (PubChem)
SMARCA2 activ = SMARCA2 (BRM) function activators, primary screen, cell-based, luminescence, high throughput. MG213 cells, MMTV-luciferase reporter, dexamethasone, overnight. activation, % at 9.1 µM. 1% of 370,000 active; in the data active = activation above about 7.8%
GAA850 FXN act = FXN promoter activators, primary screen, cell-based, luciferase luminescence, HEK293 lucGAA850; 0.56% of 360,000 active; activation, % at 6 µM; HEK293 lucGAA850 FXN promoter luciferase reporter, 24 h; percent of 10 µM SAHA response;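 active = activation above the average of all compounds screened plus 3 SD, cutoff fixed separately per campaign, cut at about 7.5% in these data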
HIF activator = HIF pathway transcriptional activators, primary screen, cell-based, U2OS HRE-luciferase, luminescence; U2OS HRE-luciferase reporter; normalized: DMSO 0%, desferrioxamine 100%; activation, % at 7.5 µM (by protocol); 0.32% of 300,000 active; AID 1910, 2009;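 active = mean activation of at least 10% of the iron chelator positive control signal, with at least half of replicates also reaching 10%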
GalR3 antag = GalR3 antagonists in HEK293 cells, primary screen, cell-based, fluorescence readout; inhibition, % at 3 µM; AID 651719, 2012; 0.44% of 360,000 active; Galanin receptor type 3 (Homo sapiens), O60755; HEK293 GalR3-CNG cAMP membrane potential fluorescence; galR3 body fused to GalR1 C-terminus;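 active = inhibition above the screen-wide average plus 3 SD, cut at about 13% in these data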;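 note: forskolin and galanin both at EC90 stimulate the cells; cAMP rise reported by CNG channel membrane potential dye signal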
Target sequence (O60755 1-299 limits assumed): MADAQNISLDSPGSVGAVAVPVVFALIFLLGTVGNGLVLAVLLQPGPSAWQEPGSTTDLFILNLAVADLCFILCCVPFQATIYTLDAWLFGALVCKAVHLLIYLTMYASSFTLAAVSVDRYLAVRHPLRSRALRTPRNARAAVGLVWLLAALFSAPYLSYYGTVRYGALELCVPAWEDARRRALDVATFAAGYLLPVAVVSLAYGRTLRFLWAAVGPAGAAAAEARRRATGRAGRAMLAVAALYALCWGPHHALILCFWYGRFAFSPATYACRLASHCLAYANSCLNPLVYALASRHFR
Hsp70 activator = Hsp70 transcriptional activators, primary screen, cell-based, HeLa, Hsp70 promoter luciferase, luminescence, 10 µM | 0.04% of 200,000 active | activation, % at 10 µM | HeLa Hsp70 promoter luciferase reporter; scaled: vehicle 0, proteasome-inhibitor control 100% | AID 1203, 2008;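 active = activation above the mean across all tested compounds plus 3 SD, cutoff set per campaign, cut at about 5.5% in these data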
SMARCA2 conf = SMARCA2 (BRM) function activators, confirmation, cell-based, luminescence, triplicate; AID 652260, 2013; activation, % at 9.1 µM; MG213 cells, MMTV-luciferase with dexamethasone, overnight; MG213 cells expressing E1A, Rb sequestered; DMSO wells 0%, reference activator 100%; 30% of 3,500 active; shares compounds with SMARCA2 activ;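 active = activation above its plate's cutoff, the mean activation of tested wells plus 3 SD, cut at about 7.9% in these data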
GAL4-VP16 Luc = GAL4-VP16 luciferase reporter activation, counter-screen for SMARCA2 (BRM) activator project, cell-based, pG5luc, luminescence, high throughput. shares compounds with SMARCA2 activ. HEK293 GAL4-VP16 pG5luc reporter; scaled: DMSO wells 0%, SAHA wells 100%. activation, % at 9.1 µM. 41% of 3,500 active. AID 686939, 2013;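 active = activation above the solvent-only control well mean plus 3 SD, averaged across control plates, cut at about 5.2% in these data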
A number is an active result; 0 = inactive; - = not tested or not shown. This is a sample that favours compounds with a hit; in the whole collection about 2.2% have one here.

SMILES	SMARCA2 activ	GAA850 FXN act	HIF activator	GalR3 antag	Hsp70 activator	SMARCA2 conf	GAL4-VP16 Luc
COc1ccc(-c2cc(C(F)(F)F)n3nc(C(=O)Nc4cc(C)on4)cc3n2)cc1OC	0	0	-	0	0	-	-
CCCN1C(=O)C(=O)N(CC(=O)c2cc(C)n(C3CC3)c2C)C1=O	12	0	-	0	-	11	8.7
Nc1ccccc1/C=C/c1ccccc1N	9.9	0	-	0	-	14.1	10.4
COc1ccc(C2N=C(c3ccccc3)NO2)cc1OC (stereo not given)	8.6	0	0	0	-	14.2	9.6
CCOC(=O)[C@H]1[C@H]2COc3cc(OC)ccc3[C@@H]2N2C(=O)CN(CCc3c[nH]c4ccccc34)C(=O)[C@@]12C	0	0	-	0	-	-	-
CCC(=O)Nc1cccc(NC(=O)c2cc3ccccc3o2)c1	8.9	0	0	0	0	0	9.8
COc1ccc(C(=O)COC(=O)c2cccs2)cc1	11	0	-	0	-	0	10
Cc1cccc2nc(-c3ccco3)c(Nc3ccc4c(c3)OCCO4)n12	10	0	0	0	0	0	0
COc1ccc(CCN2C(=O)C3C4C=CC(C4)C3C2=O)cc1OC (stereo not given)	0	0	0	0	0	-	-
O=c1nc(N/N=C/C=C/c2ccccc2)cn[nH]1	11.8	0	0	0	-	11.6	6.7
CC1(C)CC(=O)C=C(c2ccccc2-c2ccc3c(c2)OCO3)C1=O	0	-	-	0	-	-	-
O=C(O)c1ccccc1N/N=C\c1ccnc2ccccc12	8.0	0	0	0	0	0	0
COCCCNC(=O)c1ccc2nc(Cc3ccc(OC)cc3)oc2c1	11.2	0	0	0	-	0	9.3
Cc1cccc(C(=O)NCCc2ccccc2)c1	10.7	0	0	0	-	0	14.4
CC(=O)NCCc1ccc(C(=O)COC(=O)c2cccn2C)cc1	9.2	0	-	0	-	0	0
O=C(N/N=C/c1cccnc1)c1ccco1	10	0	0	0	-	0	0
CC(C)(C)OC(=O)NCCc1ccccc1/C=C/S(=O)(=O)NCc1ccccc1	0	-	-	-	-	-	-
CC1(CCCN2C(=O)c3ccccc3C2=O)OCCO1	10.4	0	0	0	-	0	0
CCOC(=O)[C@]12CCCCC/C=C\1N(Cc1ccc(OC)cc1)C(=O)[C@H]2CC(=O)NCc1cccc(C(F)(F)F)c1	0	-	-	-	-	-	-
CCC(C)Nc1nc(C)nc2c1nnn2Cc1ccccc1 (stereo not given)	8.0	-	-	-	-	0	0
O=C(NC1CCCCCC1)C(=S)NCCc1ccccc1	0	0	0	0	0	-	-
O=c1c2ccccc2n(CC(O)CN2CCCCC2)c2ccccc12 (stereo not given)	9.4	0	0	0	-	0	0
COc1cccc2[nH]c3c(N4CCc5ccccc5C4)ncnc3c12	-	-	0	-	-	-	-
CNC(=O)CC1C(=O)N(C)C(=S)N1NC(=O)c1ccccc1 (stereo not given)	0	0	0	0	-	-	-
Clc1ccccc1/C=C/c1nc(-c2cccnc2)no1	0	0	0	0	-	-	-
SMILES	SMARCA2 activ	GAA850 FXN act	HIF activator	GalR3 antag	Hsp70 activator	SMARCA2 conf	GAL4-VP16 Luc
O=C(NCCc1c[nH]c2ccccc12)OCc1cn(-c2cccc(C(F)(F)F)c2)nn1	0	-	-	-	-	-	-
COCc1cc(C)nc(N/N=C/c2ccc(-c3cc(C(=O)O)ccc3Cl)o2)c1C#N	0	-	0	0	0	-	-
COC(=O)CNc1c(-c2ccccc2)nc2ccc(Br)cn12	14	0	0	0	0	11	6.8
Cc1nc2ccccc2n1Cc1ccccc1	0	0	0	0	-	-	-
Nn1c(SCc2ccccc2)nc2ccccc21	12	0	0	0	-	8.8	14
O=C(NC1=NCCS1)c1cccc(F)c1	0	0	0	0	-	-	-
